The values that follow come from PubChem BioAssay AID602252 (Broad Institute, 2012).

About 2,700 (0.9%) of roughly 300,000 compounds were called active.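 How the source made its calls: active means mean inhibition of at least 30% with at least half of replicates also reaching 30%; inconclusive means no clear call, values can overlap the other calls; inactive means the rest.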 Many of the other results were omitted from the sample, so actives are more common in it than they were.

The target in the assay is Golgi-associated PDZ and coiled-coil motif-containing protein (Homo sapiens) (UniProt Q9HD26). In words: untagged CAL PDZ binding inhibitors, primary screen, biochemical, fluorescence polarization, HTS (AID 602252).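 Further: 0% = DMSO neutral control and 100% = excess unlabeled competitor peptide PRC23.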 As to conditions: purified CAL PDZ, TMR-peptide fluorescence polarization, 1 h; at 24.9 µM; active compounds read high.
As a reminder, the inhibition is the drop in the measured response relative to a control, in per cent. Take `Cc1ccc(C(=O)NCCNC(=O)c2ccccc2)cc1`: the inhibition was 10.7% (inactive).
The value for `CCN1CCC(O)(/C=C/c2ccc(C)cc2)C(C(=O)/C=C/c2ccc(C)cc2)C1` (stereo not drawn) was 8.48% (inactive); that for `O=C(N[C@H]1C/C=C\C(c2cccc(F)c2)N(Cc2ccccc2)C(=O)C1)OCC1c2ccccc2-c2ccccc21` (stereo partly drawn) was -1.43% (inactive).
In the case of `COc1ccc(C(=O)OCc2cc(=O)n3ccsc3n2)cc1F`, the inhibition is -3.31% (inactive).
Turning to `O=C(COC(=O)C12CC3CC(CC(O)(C3)C1)C2)NC12CC3CC(CC(C3)C1)C2`, the inhibition was -5.51% (inactive).
As to `COc1ccccc1NC(=O)Nc1nnc(Cc2ccc(F)cc2)s1`, the inhibition is 54% (active).
Turning to `Cn1cncc1C#Cc1c(-c2ccsc2)sc2ccccc12`, the inhibition was -4.14% (inactive).
Turning to `CCN(CC)CCCNC(=O)c1ccc2c(=O)n(Cc3ccc4c(c3)OCO4)c(=S)[nH]c2c1`, the inhibition is -3.92% (inactive).
`COc1cc(C(=O)NC2CCN(C)CC2)ccc1Nc1ncc2c(n1)N(C1CCC(O)CC1)CCC(=O)N2C` (stereo not drawn): the inhibition was -0.543% (inactive).
Turning to `O=C(CNCCO)NC12CC3CC(CC(C3)C1)C2`, the inhibition is 40.5% (active).
For `C=CCNc1cnn(-c2ccc(C)cc2)c(=O)c1Cl`, the inhibition was 82% (active).
With `O=C(COC(=O)COc1cccc(F)c1)NCC1CCCCC1`, the inhibition is -0.678% (inactive).
As for `COc1ccc(CCC(=O)Nc2ccc(Cl)c(S(=O)(=O)N3CCOCC3)c2)cc1OC`, the inhibition was -22.4% (inactive).
In the case of `Cc1ccc(CNC(=O)Cn2cnc3c(NCc4ccccc4)ncnc32)o1`, the inhibition was -0.092% (inactive).
In the case of `CC(C)(C)C(=O)Nc1cccc(-c2ccc[nH]2)n1`, the inhibition is -1.63% (inactive).
Consider `Oc1ccc(-c2nc3ccccc3nc2-c2ccc(O)cc2O)c(O)c1`, for which the inhibition was 89% (active).
With `FC(F)(F)c1ccc(-c2cccc3c2C2CC3CCN2Cc2ccccc2)cc1` (stereo not drawn), the inhibition is -2.76% (inactive).
The value for `COc1ccc(Cl)cc1C=CC=Nc1ccc(S(N)(=O)=O)cc1` was 1.96% (inactive).
`O=C(Cn1cnc2c(OCc3ccccc3)ncnc21)NCc1nc2ccccc2[nH]1`: the inhibition was 9.79% (inactive).
Take `O=C(C1CCN(Cc2ccc(Cl)cc2)CC1)N1CCN(Cc2ccc3c(c2)OCO3)CC1`: the inhibition is 2.38% (inactive).
The figure for `COc1cc(NC(=O)c2[nH]cnc2C(N)=O)cc(C(=O)Nc2cccc(C(F)(F)F)c2)c1` is -1.42% (inactive); for `COC[C@@H]1NS(=O)(=O)c2ccc(Br)cc2O[C@H]1c1ccccc1` it is -7.2% (inactive).
Regarding `c1ccc(C(=NNc2nc3ccccc3s2)c2ccccn2)cc1`, the inhibition was 10.3% (inactive).
For `C=CCn1c(SCc2ccccc2)nc2c1c(=O)[nH]c(=O)n2C`, the inhibition was -10.1% (inactive).
In the case of `O=C(CCC1CCCN(Cc2ccc(O)c(Cl)c2)C1)NCc1ccccc1F` (stereo not drawn), the inhibition is -4.54% (inactive).
On to `O=C1N[C@@H](c2ccccc2)COC(=O)[C@H](Cc2ccc(F)cc2)C/C=C\C[C@@H]1CC(=O)N(CCO)Cc1ccccc1`, for which the inhibition is 2.21% (inactive).
The value for `Cc1oc2nc(SCC(=O)NCc3cccnc3)nc(N)c2c1C` was -4.94% (inactive).
The figure for `Cc1ccc(OCC(=O)Nc2ccc(-c3nc4ncccc4o3)cc2)cc1` is 46% (active).
